Assay [1] is described as follows: CCTE_Padilla_ZF_144hpf_TERATOSCORE: (Legacy) CCTE's 144 Hour Post-fertilization zebrafish Assay Teratoscore, Padilla Lab (AID 2283679; active means hit-call score of the fitted dose curve at least 0.9, where 1 is the maximum; inactive means score below 0.9;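 on AC50: zebrafish embryos with chorions exposed by immersion from 6-8 hpf to 5 dpf with daily renewal; teratogenicity score from eye scoring of death hatching and malformations at 144 hpf; higher score means more developmental defects relative to DMSO baseline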). The method in brief:
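Larvae scored by eye at 144 hpf for death, hatching and malformations after a day in clean Hanks'. Before that, daily-renewed exposure at 80 uM (0.4% DMSO, 26C) from roughly 6-8 hpf through 5 dpf, 4 embryos per chemical.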

Assay [2] is described as follows: Tanguay_ZF_120hpf_ActivityScore_legacy: (Legacy) Oregon State University Tanguay Lab 120 Hour Post-fertilization zebrafish Assay Score for Activity (AID 2283742).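 On AC50: static exposure from 6 hpf until 120 hpf at 28 °C.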 The essentials:
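Tropical 5D wild-type zebrafish embryos, dechorionated with pronase at 4 hpf, were exposed singly from 6 hpf to 120 hpf statically at 28C in 0.64% DMSO. Malformations and mortality were scored as binary by brightfield, with the activity score combining 18 morphology components.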

Assay [3] relates to zebrafish Androgen Receptor (AR), gene 100005148. Nature of the assay: ATG_zfAR_XSP1: Attagene TRANS-FACTORIAL Multi-Species (XSP1) HepG2 Assay for zebrafish Androgen Receptor (AR) (AID 2283771). The method in brief: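 HepG2 cells were transiently transfected with a zebrafish AR-GAL4 reporter system and partially stimulated with 3 nM 6-alpha-fluorotestosterone. Reporter mRNA was measured after 24 h dosing by RT-PCR with capillary electrophoresis, and gain-of-signal was fitted relative to DMSO.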

Assay [4] addresses zebrafish Estrogen Receptor (ESR1), esr1 (gene 259252) (UniProt P57717). Kind of assay: ATG_zfER1_XSP1: Attagene TRANS-FACTORIAL Multi-Species (XSP1) HepG2 Assay for zebrafish Estrogen Receptor (ESR1) (AID 2283772). The method in brief:
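Trans-activation readout: transfected zebrafish ER-Gal4 drives a UAS reporter in human HepG2 liver cells. After 24 h compound exposure (medium containing 3 nM 6-alpha-fluorotestosterone), induced reporter transcripts were quantified by RT-PCR with capillary electrophoresis, relative to DMSO.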

In assay [5] the test system is zebrafish Estrogen Receptor (ESR2B), gene 317733. Kind of assay: ATG_zfER2b_XSP1: Attagene TRANS-FACTORIAL Multi-Species (XSP1) HepG2 Assay for zebrafish Estrogen Receptor (ESR2B) (AID 2283773). The essentials:
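HepG2 cells transiently transfected with multiple GAL4-UAS reporter units expressing chimeric zebrafish ER2b-Gal4; 24 h chemical exposure with 3 nM 6-alpha-fluorotestosterone present. Reporter mRNA measured by RT-PCR and capillary electrophoresis; gain of signal fitted versus DMSO.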

Assay [6] has as its system frog Estrogen Receptor (ESR2), gene 100174814. Nature of the assay: ATG_frER2_XSP1: Attagene TRANS-FACTORIAL Multi-Species (XSP1) HepG2 Assay for frog Estrogen Receptor (ESR2) (AID 2283774). The method in brief: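 HepG2 cells transiently transfected with GAL4-UAS multiplexed reporter units expressing chimeric NR-Gal4 proteins; reporter mRNA measured 24 h after dosing by RT-PCR, FAM labeling, HpaI digestion and capillary electrophoresis. Gain-of-signal relative to DMSO; 3 nM 6-alpha-fluorotestosterone present.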

A short description of assay [7]: ACEA_AR_agonist_AUC_viability: ACEA Biosciences xCELLigence Real-Time Cell Analysis on Androgen Receptor Agonism for Viability (AID 2283775).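 On AC50: viability read 80 hours after compound addition.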 The essentials: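 Read-out is area under the impedance curve at 80 h post-dose in 22Rv1 cells, with DMSO as baseline and signal loss taken as reduced viability. Compounds ran in duplicate from 100 uM final.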
A short description of assay [8]: STM_H9_OrnithineISnorm_perc: Stemina devTOX quickPredict H9 human embryonic stem cell (hESC)-based Assay for Ornithine (ORN) Metabolite Biomarker, Normalized (AID 2283712; active means hit-call score of the fitted dose curve at least 0.9, where 1 is the maximum; inactive means score below 0.9;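 further: ornithine released into spent medium during last day measured by mass spectrometry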). The essentials:
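Undifferentiated pluripotent H9 hESCs were exposed to compound for 72h, with media and compound replaced every 24h. Ornithine in final 24-h conditioned media was measured by UPLC-HRMS, normalized to 13C-labeled spike-in standard and to median 0.1% DMSO control.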

A short description of assay [9]: STM_H9_CystineISnorm_perc: Stemina devTOX quickPredict H9 human embryonic stem cell (hESC)-based Assay for Cystine (CYSS) Metabolite Biomarker, Normalized (AID 2283713; active means hit-call score of the fitted dose curve at least 0.9, where 1 is the maximum; inactive means score below 0.9). The essentials:
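Undifferentiated H9 hESCs were exposed to compound for 72h, with medium and compound replaced every 24h. Final-24h conditioned medium was deproteinized and analyzed by UPLC-HRMS. Cystine EIC area was normalized to spiked C13 standard and 0.1% DMSO median.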

Assay [10] is described as follows: STM_H9_OrnCyssISnorm_ratio: Stemina devTOX quickPredict H9 human embryonic stem cell (hESC)-based Assay for Ornithine (ORN):Cystine (CYSS) Ratio (AID 2283714). The method in brief:
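Undifferentiated H9 hESCs were exposed to compound for 72h with media and chemical replaced every 24h. Final 24-h conditioned media were deproteinized and analysed by UPLC-HRMS. ORN and CYSS peak areas were normalized to C13 internal standards and the ratio taken versus 0.1% DMSO.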

A short description of assay [11]: CEETOX_H295R_MTT_cell_viability: Viability Assessment in the CeeTox HT-H295R MTT Assay (AID 2283718; active means hit-call score of the fitted dose curve at least 0.9, where 1 is the maximum; inactive means score below 0.9;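 on AC50: curve fitted both ways so AC50 may mark viability loss or gain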). The method in brief:
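H295R cells prestimulated 48 h with 10 uM forskolin, then exposed 48 h to test chemical (0.1% DMSO final). Viability by MTT (0.5 mg/ml, 4 h, 37 C), absorbance 570/650 nm; percent change versus DMSO, bidirectional fit.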

Assay [12] concerns Thyroperoxidase (TPO), gene 445522. Nature of the assay: CCTE_Simmons_GUA_TPO: CCTE's Guaiacol Assay for Thyroperoxidase (TPO) Inhibition, Simmons Lab (AID 2283750). The essentials:
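Porcine thyroid microsomes (25 ug) in 200mM potassium phosphate, preincubated 30 s at 37C with compound (8 concentrations, 5 nM–87.5 uM) and 35mM guaiacol; 1mM H2O2 starts reaction. Absorbance change at 450nm over first 80 s; loss of signal versus DMSO, three replicates.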

A short description of assay [13]: ArunA_CellTiter_hNC: Viability Assessment in the ArunA Biomedical's Oris Neural Crest (hNC) Cell Migration Assay (AID 2283752). The essentials:
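Human H9-derived neural crest stem cells were plated at 60,000 per well on Matrigel in growth medium with LIF and bFGF, incubated 16 h at 37C, then exposed to chemical for 72 h. Viability was read with CellTiter Aqueous One as loss of signal versus DMSO.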

The nature of assay [14]: ArunA_CellTiter_hNP: Viability Assessment in the ArunA Biomedical's Oris Neural Crest (hNC) Cell Migration Assay (AID 2283753). The method in brief: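 H9-derived hNP1 neuroprogenitors, 60,000/well on Matrigel, cultured 16 h, then 72 h chemical exposure in test medium. Cell titer via CellTiter Aqueous One; positive-direction fit vs DMSO.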
Assay [15] is described as follows: ArunA_Migration_hNP: ArunA Biomedical's Oris Neuroprogenitor (hNP) Cell Migration Assay (AID 2283754). The method in brief: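 Human H9-derived hNP1 neuroprogenitors on Matrigel with LIF/bFGF, plated around seeding stoppers for 16 h at 37C; stoppers removed at start of 72 h chemical exposure. Calcein-AM staining, fluorescence 494/517 nm in detection zone; loss-of-signal vs DMSO; cytochalasin D control.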

A short description of assay [16]: ArunA_Migration_hNC: ArunA Biomedical's Oris Neural Crest (hNC) Cell Migration Assay (AID 2283755). The essentials:
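Human H9-derived neural crest stem cells, 60,000/well on Matrigel, 16 h at 37C, then 72 h chemical exposure after seeding-stopper removal. Migration into detection zone read as calcein-AM fluorescence (ex494/em517), relative to DMSO.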

Assay [17] can be described thus: ArunA_NOG_NucleusCount: ArunA Biomedical's Neurite Outgrowth (NOG) Assay for Nucleus Count (AID 2283756). The essentials:
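Human H9-derived differentiated neurons were exposed for 48 h right after seeding. Hoechst-stained nuclei gated by size and intensity were counted by automated high-content imaging as viable neurons. Loss of signal vs DMSO.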

Assay [18] can be described thus: ArunA_NOG_BranchPointsPerNeurite: ArunA Biomedical's Neurite Outgrowth (NOG) Assay for Branch Points Per Neurite (AID 2283759). The method in brief:
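Automated image analysis traced neurites (processes >10 um) from valid cell bodies after Hoechst and βIII-tubulin staining. hNN cells from H9 embryonic stem cells, 48 h exposure. Fitted bidirectionally against DMSO.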

Assay [19] in a line: ArunA_NOG_NeuritesPerNeuron: ArunA Biomedical's Neurite Outgrowth (NOG) Assay for Neurites Per Neuron (AID 2283758). The essentials:
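Differentiated human H9-derived neurons exposed to chemicals for 48 h from seeding, then stained with Hoechst and βIII-tubulin/DyLight 488. Automated imaging counted neurites (processes >10 um) per valid neuron; loss of signal versus DMSO scored.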

This passage reports AC50 and outcome results from PubChem BioAssay (EPA / NIEHS).

Results filed as inconclusive are left out. Calls of active or inactive are those of the source. How the source made its calls, unless noted: active means hit-call score of the fitted dose curve at least 0.9, where 1 is the maximum; inconclusive means response in the unintended direction; inactive means score below 0.9.

Sequence of zebrafish Estrogen Receptor (ESR1), esr1 (gene 259252) (P57717 whole entry, looked up, the tested form may be a part): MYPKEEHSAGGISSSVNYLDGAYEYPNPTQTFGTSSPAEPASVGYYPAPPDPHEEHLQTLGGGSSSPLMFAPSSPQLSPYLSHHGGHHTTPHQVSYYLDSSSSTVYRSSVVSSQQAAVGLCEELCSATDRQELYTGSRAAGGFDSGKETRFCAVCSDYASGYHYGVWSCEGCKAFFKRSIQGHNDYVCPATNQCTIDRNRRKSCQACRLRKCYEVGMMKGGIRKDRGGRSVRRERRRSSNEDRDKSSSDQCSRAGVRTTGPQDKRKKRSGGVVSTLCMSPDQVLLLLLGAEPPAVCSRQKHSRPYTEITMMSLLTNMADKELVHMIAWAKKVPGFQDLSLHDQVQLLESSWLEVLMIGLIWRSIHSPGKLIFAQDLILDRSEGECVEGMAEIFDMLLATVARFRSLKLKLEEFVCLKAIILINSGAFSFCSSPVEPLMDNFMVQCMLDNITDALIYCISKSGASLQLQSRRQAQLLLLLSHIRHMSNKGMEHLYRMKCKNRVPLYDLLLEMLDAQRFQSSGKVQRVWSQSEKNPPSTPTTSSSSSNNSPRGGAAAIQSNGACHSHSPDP

As for `CC(C)(C)c1cc(O)c(C(C)(C)C)cc1O`, the AC50 (in general, the midpoint of the concentration-response curve, whichever way the signal moves) was 1.19 µM (active) in [1], 40.5 µM (active) in assay [2], 186 µM (active) in assay [5] and 66.3 µM (active) in assay [7]. Also, the compound was called inactive in assay [3], in assay [4] and in assay [6].

`CCOc1ccc2c(c1)C(C)=CC(C)(C)N2`: the AC50 in [1] was 57.7 µM (active); in assay [12], 130 µM (active); in assay [7], 79.8 µM (active). Further, the outcome in [8], in assay [9], in [10], in assay [11] and in [2] was inactive.

As to `COc1cc(C=O)ccc1O`, the AC50 in assay [1] was 11.8 µM (active); in assay [2], 69.8 µM (active).

For `Cc1c(C(=O)O)c(O)cc2c1C(=O)c1c(O)c([C@@H]3O[C@H](CO)[C@@H](O)[C@H](O)[C@H]3O)c(O)c(O)c1C2=O`, the outcome in assay [1], in assay [8], in assay [9], in assay [10], in assay [11] and in assay [2] was inactive.

Turning to `CCCCc1ccc2c(n1)[C@@H](c1ccc(OC)cc1C[C@H](C)C(=O)O)[C@H](C(=O)O)[C@H]2c1ccc2c(c1)OCO2`, the result in assay [8], in assay [9], in assay [2], in assay [13], in [14] and in assay [15] was inactive. The compound was called inactive in [16], in assay [17], in assay [18] and in [7].

On to `COc1ccc(S(=O)(=O)N2C(=O)[C@@](c3ccccc3OC)(N3C[C@H](O)C[C@H]3C(=O)N(C)C)c3cc(Cl)ccc32)c(OC)c1`, for which the AC50 was 5.99 µM (active) in [8], 3.43 µM (active) in assay [11] and 20.3 µM (active) in [7]. Besides, the outcome in assay [9], in assay [10] and in [2] was inactive.

With `CCCCCCOCCO`, the call in [2] was inactive.

Take `O=[N+]([O-])C(CO)(CO)CO`: in assay [2], the outcome was inactive.

As to `COc1cc(S(=O)(=O)O)c(C)cc1N=Nc1c(O)ccc2cc(S(=O)(=O)O)ccc12`, the call in assay [2] was inactive.

In the case of `CC(=O)OC/C=C(\C)CCC=C(C)C`, the AC50 in [1] was 52.8 µM (active). Further, the outcome in assay [2] and in [7] was inactive.

`CC(=O)OCCOCCOCCOC(C)=O`: the compound was called inactive in [2].

Regarding `CCCCN(CCCC)CCCC`, in [2], the result was inactive.

For `Nc1ccc2c(c1)C(=O)c1ccccc1C2=O`, the call in [11], in [2] and in [7] was inactive.

`OC[C@@H](O)[C@@H](O)[C@H](O)[C@H](O)CO`: the outcome in assay [8], in assay [9], in assay [10], in assay [2], in assay [13] and in assay [16] was inactive. Moreover, the outcome in [19] was inactive. Besides, the AC50 in [14] is 80.6 µM (active); in assay [17] it was 50 µM (active); in assay [18], 9.92 µM (active).

Consider `Cc1ccccc1Cl`, for which the result in assay [2] was inactive.

For `Cc1cccc(C)c1O`, the compound was classed as inactive in [2] and in assay [12].

Regarding `NC(=O)Cn1c(=O)cc(CCN2CCN(c3nccc4sccc34)CC2)c2ccc(F)cc21`, the AC50 in assay [8] was 0.0187 µM (active). The result in [9], in assay [10], in [11], in assay [2] and in assay [7] was inactive.
